In PubChem BioAssay (EPA / NIEHS) one finds outcome and AC50 data, which are given here for four compounds.

Calls of active or inactive are those of the source. How the source made its calls: active means hit-call score of the fitted dose curve at least 0.9, where 1 is the maximum; inactive means score below 0.9.

Read-out in test [1]: urokinase plasminogen activator (uPA), PLAU (gene 5328)
Nature of the test: BSK_KF3CT_uPA: BioMAP Diversity Plus: KF3CT Assay for urokinase plasminogen activator (uPA) Biomarker Activity (AID 2283075). As to conditions: primary human keratinocytes with fibroblasts; actives raise or lower the signal. An outline of the steps:
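ELISA readout of uPA, analyzed for signal gain or loss relative to DMSO, from a human primary keratinocyte–foreskin fibroblast co-culture measured 24 h after chemical treatment.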

Read-out in test [2]: CD40, CD40 (gene 958)
Nature of the test: BSK_LPS_CD40: BioMAP Diversity Plus: LPS Assay for CD40 Biomarker Activity (AID 2283076). The conditions noted are these: primary human HUVEC with PBMC; actives raise or lower the signal. The gist of the method: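 Primary human umbilical vein endothelial cells co-cultured with peripheral blood mononuclear cells, LPS-stimulated, were dosed with chemical and read 24 h later. CD40 levels were measured by ELISA and fitted bidirectionally against DMSO as negative control and baseline.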

Read-out in test [3]: E-selectin (Homo sapiens) (UniProt P16581)
Nature of the test: BSK_LPS_Eselectin: BioMAP Diversity Plus: LPS Assay for Eselectin Biomarker Activity (AID 2283077). The conditions noted are these: primary human HUVEC with PBMC; actives raise or lower the signal. The gist of the method:
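Human umbilical vein endothelial cells co-cultured with peripheral blood mononuclear cells under LPS stimulation; E-selectin measured by ELISA 24 h after chemical dosing. Activity fitted bidirectionally against DMSO as negative control and baseline.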

Read-out in test [4]: Interleukin-8 (IL8), CXCL8 (gene 3576)
Nature of the test: BSK_LPS_IL8: BioMAP Diversity Plus: LPS Assay for Interleukin-8 (IL8) Biomarker Activity (AID 2283078). As to conditions: primary human HUVEC with PBMC; actives raise or lower the signal. The gist of the method: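 Human umbilical vein endothelial cells co-cultured with PBMC were stimulated with LPS; IL-8 levels were measured by ELISA 24 h after chemical dosing. Activity was fitted bidirectionally against DMSO as negative control and baseline.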

Test [5] in a line: BSK_LPS_SRB: Viability Assessment in the BioMAP Diversity Plus: LPS Assay (AID 2283079).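 Further: total protein by sulforhodamine B absorbance as a cytotoxicity measure; measured one day after compound addition; fitted in both directions against DMSO so loss or gain of signal counts.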 The conditions noted are these: primary human HUVEC with PBMC. The gist of the method: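 Human umbilical vein endothelial cells co-cultured with PBMC (LPS system) were dosed for 24 h. Total protein was stained with 0.1% sulforhodamine B after 10% TCA fixation, read at 560 nm, and fitted bidirectionally against DMSO baseline.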

Read-out in test [6]: Interleukin-1 alpha (IL1a), IL1A (gene 3552)
Nature of the test: BSK_LPS_IL1a: BioMAP Diversity Plus: LPS Assay for Interleukin-1 alpha (IL1a) Biomarker Activity (AID 2283080). As to conditions: primary human HUVEC with PBMC; actives raise or lower the signal. An outline of the steps: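 Human umbilical vein endothelial cells co-cultured with peripheral blood mononuclear cells were LPS-stimulated and exposed to test chemicals for 24 h. IL-1 alpha was quantified by ELISA, with bidirectional curve fitting against DMSO as the negative control and baseline.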

Read-out in test [7]: Monocyte Chemoattractant Protein-1 (MCP1), CCL2 (gene 6347)
Nature of the test: BSK_LPS_MCP1: BioMAP Diversity Plus: LPS Assay for Monocyte Chemoattractant Protein-1 (MCP1) Biomarker Activity (AID 2283081). As to conditions: primary human HUVEC with PBMC; actives raise or lower the signal. An outline of the steps:
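HUVEC plus PBMC co-culture (human primary cells, LPS system) exposed to test chemical for 24 h; MCP-1 measured by ELISA. Bidirectional curve fitting against DMSO baseline; parallel SRB total-protein staining flags overt cytotoxicity.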

The nature of test [8]: BSK_LPS_PGE2: BioMAP Diversity Plus: LPS Assay for Prostaglandin E2 (PGE2) Biomarker Activity (AID 2283082).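 On AC50: secreted prostaglandin E2 measured by ELISA in LPS-stimulated co-culture.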 As to conditions: primary human HUVEC with PBMC; actives raise or lower the signal. An outline of the steps: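 LPS-activated HUVEC/PBMC co-culture; cmpd dosed, 24 h; PGE2 by ELISA; bidirectional fit vs DMSO; SRB (0.1%, TCA-fixed, 560 nm) in parallel plates for overt cytotox.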

Read-out in test [9]: Macrophage colony-stimulating factor (MCSF), CSF1 (gene 1435)
Nature of the test: BSK_LPS_MCSF: BioMAP Diversity Plus: LPS Assay for Macrophage colony-stimulating factor (MCSF) Biomarker Activity (AID 2283083). The conditions noted are these: primary human HUVEC with PBMC; actives raise or lower the signal. An outline of the steps:
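Human umbilical vein endothelial cells co-cultured with peripheral blood mononuclear cells were exposed to compound for 24 h. M-CSF levels were measured by ELISA, and bidirectional curve fitting used DMSO as the negative control and baseline.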

Read-out in test [10]: Tumor necrosis factor (Homo sapiens) (UniProt P01375)
Nature of the test: BSK_LPS_TNFa: BioMAP Diversity Plus: LPS Assay for Tumour Necrosis Factor alpha (TNFa) Biomarker Activity (AID 2283085). As to conditions: primary human HUVEC with PBMC; actives raise or lower the signal. An outline of the steps: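 Read-out is ELISA of TNFa in primary human endothelial cell–PBMC co-cultures at 24 h after compound. Activity in either direction was fitted against DMSO.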

Read-out in test [11]: Vascular cell adhesion molecule 1 (VCAM1), VCAM1 (gene 7412)
The experiment in a line: BSK_LPS_VCAM1: BioMAP Diversity Plus: LPS Assay for Vascular cell adhesion molecule 1 (VCAM1) Biomarker Activity (AID 2283086). As to conditions: primary human HUVEC with PBMC; actives raise or lower the signal. The gist of the method:
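HUVEC + PBMC co-culture, LPS system; compound 24 h; VCAM-1 by ELISA; bidirectional fit vs DMSO control; parallel SRB (0.1%, TCA-fixed, 560 nm) for cytotoxicity.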

Read-out in the next test: CD38, CD38 (gene 952)
Nature of the test: BSK_SAg_CD38: BioMAP Diversity Plus: SAg Assay for CD38 Biomarker Activity (AID 2283087). As to conditions: primary human HUVEC with PBMC; actives raise or lower the signal. An outline of the steps:
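Human HUVEC plus PBMC co-culture stimulated with superantigen; CD38 measured by ELISA 24 h after chemical dosing. Fluorescence read-out, bidirectional fit against DMSO; cytotoxicity tracked in parallel by SRB and Alamar Blue.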

Read-out in test [12]: CD40, CD40 (gene 958)
The experiment in a line: BSK_SAg_CD40: BioMAP Diversity Plus: SAg Assay for CD40 Biomarker Activity (AID 2283088). As to conditions: primary human HUVEC with PBMC; actives raise or lower the signal. The gist of the method:
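Human umbilical vein endothelial cells co-cultured with PBMC; CD40 levels measured by ELISA with fluorescence read-out 24 h after chemical dosing. Gain or loss of signal fitted bidirectionally against DMSO baseline.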

Read-out in another test: CD69, CD69 (gene 969)
The experiment in a line: BSK_SAg_CD69: BioMAP Diversity Plus: SAg Assay for CD69 Biomarker Activity (AID 2283089).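 On AC50: cell surface CD69 protein quantified by ELISA with fluorescence detection.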 The conditions noted are these: primary human HUVEC with PBMC; actives raise or lower the signal. An outline of the steps:
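Endothelial/PBMC co-culture; chemical added; 24 h incubation; CD69 ELISA with fluorescence detection; bidirectional fit vs DMSO.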

Read-out in test [13]: Monocyte Chemoattractant Protein-1 (MCP1), CCL2 (gene 6347)
The experiment in a line: BSK_SAg_MCP1: BioMAP Diversity Plus: SAg Assay for Monocyte Chemoattractant Protein-1 (MCP1) Biomarker Activity (AID 2283090). As to conditions: primary human HUVEC with PBMC; actives raise or lower the signal. An outline of the steps: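 MCP-1 levels in the endothelial–PBMC SAg co-culture were quantified by ELISA at 24 h post-dosing; both increases and decreases versus DMSO scored. Cytotoxicity monitored by SRB total protein in parallel cultures.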

Read-out in test [14]: E-selectin (Homo sapiens) (UniProt P16581)
Nature of the test: BSK_SAg_Eselectin: BioMAP Diversity Plus: SAg Assay for Eselectin Biomarker Activity (AID 2283091). As to conditions: primary human HUVEC with PBMC; actives raise or lower the signal. An outline of the steps: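 HUVEC co-cultured with PBMC, compound dosed then read at 24 h; E-selectin measured by ELISA. Activity fitted bidirectionally against DMSO as negative control and baseline.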

Read-out in test [15]: Monokine induced gamma interferon (MIG), CXCL9 (gene 4283)
The experiment in a line: BSK_SAg_MIG: BioMAP Diversity Plus: SAg Assay for Monokine induced gamma interferon (MIG) Biomarker Activity (AID 2283092). As to conditions: primary human HUVEC with PBMC; actives raise or lower the signal. An outline of the steps:
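Measures CXCL9 protein by ELISA in a human vascular primary-cell co-culture (umbilical vein endothelium with PBMC) 24 h after chemical addition. Activity is scored up or down from the DMSO control.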

Read-out in test [16]: Interleukin-8 (IL8), CXCL8 (gene 3576)
The experiment in a line: BSK_SAg_IL8: BioMAP Diversity Plus: SAg Assay for Interleukin-8 (IL8) Biomarker Activity (AID 2283094). As to conditions: primary human HUVEC with PBMC; actives raise or lower the signal. An outline of the steps:
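ELISA read-out of IL-8 in a primary human vascular co-culture (umbilical vein endothelium plus PBMC), taken 24 h after compound addition. Values derive from bidirectional fits against DMSO negative controls.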

Read-out in test [17]: Tissue Factor, F3 (gene 2152)
Nature of the test: BSK_LPS_TissueFactor: BioMAP Diversity Plus: LPS Assay for Tissue Factor Biomarker Activity (AID 2283084). As to conditions: primary human HUVEC with PBMC; actives raise or lower the signal. The gist of the method: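 Human umbilical vein endothelial cells co-cultured with peripheral blood mononuclear cells were dosed and stimulated with LPS. Cell-surface CD142 was quantified by ELISA at 24 h. Activity was fitted bidirectionally against DMSO baseline.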

Test [18] can be described thus: BSK_SAg_PBMCCytotoxicity: PBMC Cytotoxicity Assessment in the BioMAP Diversity Plus: SAg Assay (AID 2283093).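 Further: PBMC superantigen activated with SEB plus TSST-1 one hour after compound addition; PBMC viability measured as Alamar Blue reduction fluorescence at 546/580 nm; fitted both ways against DMSO so a hit may be loss or gain of signal.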 As to conditions: primary human HUVEC with PBMC. An outline of the steps: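 Compound added to 75,000 PBMC/well for 1 h; SEB and TSST-1 then added at 20 ng/mL final each; 90 h incubation; Alamar Blue 6 h; read 546/580 nm ex/em. Activity fitted bidirectionally relative to DMSO baseline.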

Broadly, the AC50 is the concentration at which the activity in the assay is half-maximal.

E-selectin (Homo sapiens), sequence (P16581 whole entry, looked up): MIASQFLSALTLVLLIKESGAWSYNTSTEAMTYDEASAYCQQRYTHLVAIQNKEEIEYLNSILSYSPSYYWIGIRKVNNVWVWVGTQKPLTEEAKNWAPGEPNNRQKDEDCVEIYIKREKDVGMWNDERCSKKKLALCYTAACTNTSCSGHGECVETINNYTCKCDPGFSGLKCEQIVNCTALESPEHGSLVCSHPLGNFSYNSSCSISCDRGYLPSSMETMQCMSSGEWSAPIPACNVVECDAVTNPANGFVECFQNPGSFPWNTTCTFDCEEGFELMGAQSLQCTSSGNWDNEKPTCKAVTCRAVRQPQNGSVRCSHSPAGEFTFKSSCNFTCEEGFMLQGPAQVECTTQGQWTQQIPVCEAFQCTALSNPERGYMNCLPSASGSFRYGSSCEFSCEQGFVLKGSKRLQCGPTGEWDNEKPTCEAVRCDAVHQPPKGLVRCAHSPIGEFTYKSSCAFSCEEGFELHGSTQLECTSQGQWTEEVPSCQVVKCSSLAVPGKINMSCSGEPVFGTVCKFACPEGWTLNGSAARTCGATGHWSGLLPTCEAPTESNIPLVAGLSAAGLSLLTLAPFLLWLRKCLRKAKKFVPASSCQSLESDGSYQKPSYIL
Tumor necrosis factor (Homo sapiens), sequence (P01375 whole entry, looked up): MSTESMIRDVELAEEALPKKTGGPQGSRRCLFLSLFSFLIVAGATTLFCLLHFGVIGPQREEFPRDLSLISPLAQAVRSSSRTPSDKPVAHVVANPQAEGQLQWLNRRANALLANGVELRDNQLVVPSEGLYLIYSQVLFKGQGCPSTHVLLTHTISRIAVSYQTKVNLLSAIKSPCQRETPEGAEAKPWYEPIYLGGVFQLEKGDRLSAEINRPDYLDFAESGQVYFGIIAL

On to `CS(=O)(=O)c1ccc([C@@H](C[C@H]2CCC(=O)C2)C(=O)Nc2cnccn2)cc1Cl`, for which the outcome in test [1] was “inactive”; with CD40, CD40 (gene 958) [2], “inactive”; in test [3], “inactive”; in test [4] it was “inactive”; in test [5], “inactive”; in test [6], “inactive”. Also, the outcome in test [7] is “inactive”; in test [8] it was “inactive”; in test [9], “inactive”; in test [10] it was “inactive”; in test [11], “inactive”; in the test with CD38, CD38 (gene 952), “inactive”. The outcome was “inactive” in the test with CD40, CD40 (gene 958) [12]; “inactive” with CD69, CD69 (gene 969); “inactive” in test [13]; “inactive” in test [14]; “inactive” in test [15]; “inactive” in [16].

For `CCCCCCC(C=O)=Cc1ccccc1`, the outcome in [1] was “inactive”; with CD40, CD40 (gene 958) [2] it was “inactive”; in test [3] it was “inactive”; in test [7], “inactive”; in test [9], “inactive”; in test [17], “inactive”. In addition, the AC50 was 29.3 µM (active) in [5]; 33.6 µM (active) in test [6]; 15.3 µM (active) in [8]; 30.1 µM (active) in test [10]; 29.7 µM (active) in test [11]; 33.4 µM (active) in the test with CD38, CD38 (gene 952). The AC50 in the test with CD40, CD40 (gene 958) [12] was 32 µM (active); with CD69, CD69 (gene 969) it was 31 µM (active); in test [13] it was 32 µM (active); in test [14] it was 34.4 µM (active); in test [15], 31.5 µM (active); in test [18], 31 µM (active). In [16], the AC50 was 29.8 µM (active).

`CC(=O)CC(c1ccccc1)c1c(O)c2ccccc2oc1=O` (stereo not drawn): the outcome is “inactive” in test [1]; “inactive” with CD40, CD40 (gene 958) [2]; “inactive” in test [3]; “inactive” in test [5]; “inactive” in test [6]; “inactive” in [7]. Also, the outcome in [8] was “inactive”; in test [9], “inactive”; in test [17], “inactive”; in test [11], “inactive”; with CD38, CD38 (gene 952) it was “inactive”; with CD40, CD40 (gene 958) [12], “inactive”. Moreover, the outcome in the test with CD69, CD69 (gene 969) was “inactive”; in test [13] it was “inactive”; in [14], “inactive”; in [15], “inactive”; in [16] it was “inactive”. In addition, the AC50 in test [10] was 0.711 µM (active).

On to `C=CCc1ccc(OC)c(OC)c1`, for which the outcome was “inactive” in [1]; “inactive” in the test with CD40, CD40 (gene 958) [2]; “inactive” in test [3]; “inactive” in [4]; “inactive” in test [5]; “inactive” in test [6]. For the same compound, the outcome is “inactive” in [7]; “inactive” in test [8]; “inactive” in test [9]; “inactive” in test [11]; “inactive” in the test with CD38, CD38 (gene 952); “inactive” with CD40, CD40 (gene 958) [12]. The outcome with CD69, CD69 (gene 969) is “inactive”; in test [13] it was “inactive”; in test [14], “inactive”; in [15], “inactive”; in test [16], “inactive”. Besides, in test [10], the AC50 is 11 µM (active).
